From PubChem BioAssay (NCATS)
Where “and” joins values, the source holds several entries; their conditions need not be identical. Equal entries are not always repeated. Results filed as inconclusive are left out. Calls of active or inactive are those of the source. Unless noted, calls follow the shape of the dose curve; as a rule, active = well fitted curve in the direction sought with a large enough effect; inconclusive = small, poorly fitted or top-dose-only effect, or another doubt; inactive = no such curve, though single readings can be large; an effect the other way counts as inactive or inconclusive.

Columns and labels:
[1] = Cell Viability - LYMP2-018 (AID 985); details: LYMP2-018 lymphoblastoid cells, viability (qHTS); series mostly up to 92.2 µM; also: nearly all actives have a fitted effect of over 50% in size; also: potency is read from the fitted curve at half-maximal effect
Outline: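 Viability read as CellTiter-Glo luminescence (cellular ATP) after 24 hr compound exposure at 37 C of 2500 LYMP2-018 lymphoblastoid cells/well, pre-plated 5 hr. Hill-equation modelling gave AC50.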

[2] = Cell Viability - LYMP2-020 (AID 986); details: series mostly up to 92.2 µM; also: nearly all actives have a fitted effect of over 55% in size; also: potency is read from the fitted curve at half-maximal effect
Outline: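 Cytotoxicity in qHTS format: luminescent ATP readout from CellTiter-Glo after 24 h compound exposure at 37 C in complete medium. LYMP2-020 lymphoblastoid cells were seeded at 2500/well; concentration-response data fitted to the Hill equation for AC50.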

[3] = Cell Viability - LYMP2-022 (AID 987); details: LYMP2-022 lymphoblastoid cell viability; series mostly up to 92.2 µM; also: nearly all actives have a fitted effect of over 55% in size; also: potency is read from the fitted curve at half-maximal effect
Outline: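 Cytotoxicity read as decreased cellular ATP (CellTiter-Glo luminescence, 30 min room temperature) after 24 hours compound exposure of 2500 lymphoblastoid LYMP2-022 cells/well at 37 C. Concentration-response data fitted with standard Hill equation for AC50.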

[4] = Cell Viability - LYMP1-002 - Assay at 24 hr (AID 993); details: LYMP1-002 lymphoblastoid cells viability; series mostly up to 92.2 µM; also: potency is read from the fitted curve at half-maximal effect
Outline: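 qHTS cytotoxicity at 24 h: CellTiter-Glo ATP luminescence in lymphoblastoid line LYMP1-002 incubated with compound at 37 °C. Concentration-response modeled with the Hill equation for AC50; tetraoctylammonium bromide served as positive control.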

[5] = qHTS Assay for Lipid Storage Modulators (AID 1519; calls by dose curve; as to activity change, negative = inhibition: % is scaled to controls: 0 for no effect and ±100 for the full control effect); details: Drosophila S3 cells, BODIPY lipid droplet/cell ratio, laser cytometry, cells loaded with oleic acid; for activity change, negative = inhibition: at 57.5 µM (top of the series)
Outline: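 Cells seeded at 5,000 per well were treated with compounds over a concentration series and loaded with oleic acid (400 uM, as added). Lipid droplet fluorescence (488 nm excitation, 500-530 nm channel) was read by laser-scanning cytometry and normalized to 20 uM Triacsin C.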

[6] = Cell Viability - LYMP2-026 (AID 989); details: LYMP2-026 lymphoblastoid cell viability, qHTS; series mostly up to 92.2 µM; also: % is scaled to controls: 0 for no effect and ±100 for the full control effect; nearly all actives have a fitted effect of over 50% in size
Outline: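 Cytotoxicity read as ATP-dependent luminescence (CellTiter-Glo, 30 min room temperature) after 24 h compound treatment at 37 C. LYMP2-026 lymphoblastoid line seeded at 2500 cells/well; AC50 derived by standard Hill equation.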

[7] = Cell Viability - LYMP1-002 - Assay at 40 hr (AID 994); details: LYMP1-002 lymphoblastoid cell viability; series mostly up to 92.2 µM; also: nearly all actives have a fitted effect of over 60% in size; also: potency is read from the fitted curve at half-maximal effect
Outline: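 Cytotoxicity was read as loss of cellular ATP (CellTiter-Glo luminescence) after 40 hr compound exposure at 37 C of 2500 LYMP1-002 lymphoblastoid cells per well. Concentration-response data were fitted with the standard Hill equation to give AC50.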

[8] = target: Alpha-galactosidase (Coffea arabica) (UniProt Q42656); assay: Counterscreen for Glucocerebrosidase Inhibitors: qHTS Assay for Coffee Bean alpha-Galactosidase at pH 5.9 (AID 998); details: coffee bean alpha-galactosidase enzyme assay; series mostly up to 76.9 µM;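 also: plate controls were uninhibited enzyme for no effect and no-enzyme basal signal for full effect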
Outline: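 In 50 mM citric acid pH 5.9 with 0.005% Tween-20, coffee bean enzyme hydrolyses 80 uM 4-MU alpha-D-galactopyranoside over 20 min at RT. Activity is normalized to controls; AC50 comes from Hill-modelled concentration-response data.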

[9] = target: Alpha-galactosidase A (Homo sapiens) (UniProt P06280); assay: Counterscreen for Glucocerebrosidase Inhibitors: qHTS Assay for Human alpha-Galactosidase at pH 4.5 (AID 992); details: purified enzyme, fluorogenic substrate; series mostly up to 76.9 µM; also: 0% is about no effect
Outline: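 Each compound is preincubated briefly with 2 nM enzyme before substrate addition (80 uM); plates then sit 20 min at ambient temperature, are quenched with 1M NaOH/1M glycine, and read fluorometrically.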

[10] = target: alpha-glucosidase (Oryza sativa, rice) (UniProt Q653V4); assay: Counterscreen for Glucocerebrosidase Inhibitors: qHTS Assay for Rice alpha-Glucosidase at pH 5.0 (AID 997); details: rice alpha-glucosidase enzyme activity; series mostly up to 76.9 µM;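 also: 0% = full activity with enzyme and -100% = basal without enzyme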
Outline: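 Endpoint fluorogenic assay at pH 5.0: compounds (0.7 nM to 77 uM) titrated against 4 nM rice enzyme and 400 uM 4-MU-alpha-glucoside for 20 min at room temperature; NaOH/glycine stop, read ex 365/em 440 nm, Hill-fitted AC50.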

[11] = target: DNA repair nuclease/redox regulator APEX1 (Homo sapiens) (UniProt P27695); assay: qHTS Validation Assay for Inhibitors of the Human Apurinic/apyrimidinic Endonuclease 1 (APE1) (AID 1705;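 also: TAMRA fluorescence gain over two minutes as APE1 cuts a quenched THF abasic duplex; % is scaled to controls: 0 for no effect and ±100 for the full control effect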); details: purified APE1 endonuclease activity, fluorescence, titration; series mostly up to 57.1 µM
Outline: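 Read-out: TAMRA fluorescence (525 nm ex, 598 nm em) from cleavage of a quenched THF abasic-site duplex, 50 nM final; activity taken as intensity change between third and first of three reads 60 s apart.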

[12] = Counterscreen for APE1 Inhibitors: Fluorescent Dye Displacement Validation Assay (AID 1707); details: fluorescent dye displacement from DNA; series mostly up to 57.1 µM;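 also: plate controls were ThO with dsDNA and no compound for no effect and ThO without dsDNA for full effect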
Outline: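 Loss of Thiazole Orange fluorescence marks promiscuous DNA binders. The dye (250 nM) is mixed with 50 nM abasic-site dsDNA in pH7.5 Tris buffer containing MgCl2, then compounds are added and emission is read once.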

[13] = target: Endonuclease 4 (Escherichia coli (strain K12)) (UniProt P0A6C1); assay: Counterscreen for APE1 Inhibitors: qHTS Validation Assay for Inhibitors of Endonuclease IV (AID 1708); also: % is scaled to controls: 0 for no effect and ±100 for the full control effect; details: E. coli endonuclease IV, DNA cleavage fluorescence; series mostly up to 57.1 µM
Outline: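 Enzyme (2 nM) + compound, 15 min RT; add 50 nM TAMRA/BHQ-2 THF-site dsDNA; kinetic read ex525/em598, 3 reads/60 s; activity = read 3 − read 1. Buffer Tris pH 7.5, 50 mM NaCl, 2 mM MgCl2, DTT, Tween-20.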

[14] = qHTS for differential inhibitors of proliferation of Plasmodium falciparum line 7G8 (AID 1815); details: Plasmodium falciparum 7G8 proliferation inhibition; series mostly up to 28.7 µM;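 also: parasite growth measured after three days of incubation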; also: potency is read from the fitted curve at half-maximal effect;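 as to activity change, negative = inhibition: plate controls were vehicle wells for no effect and reference inhibitor wells for full effect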
[15] = qHTS for differential inhibitors of proliferation of Plasmodium falciparum line GB4 (AID 1816); details: Potency: Plasmodium falciparum GB4 proliferation inhibition; series mostly up to 28.7 µM;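 also: parasite growth measured after 72 h incubation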; also: potency is read from the fitted curve at half-maximal effect;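 as to activity change, negative = inhibition: 0% = vehicle DMSO and -100% = reference inhibitor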
[16] = qHTS for differential inhibitors of proliferation of Plasmodium falciparum line 3D7 (AID 1876); also: potency is read from the fitted curve at half-maximal effect; details: P. falciparum 3D7 proliferation inhibition; series mostly up to 28.7 µM
[17] = qHTS for differential inhibitors of proliferation of Plasmodium falciparum line D10 (AID 1877); details: series mostly up to 28.7 µM;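 also: parasites grown with compound for 72 h before DNA staining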; also: potency is read from the fitted curve at half-maximal effect;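 as to activity change, negative = inhibition: plate controls were vehicle wells for no effect and reference inhibitor wells for full effect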
[18] = qHTS for differential inhibitors of proliferation of Plasmodium falciparum line Dd2 (AID 1882); details: Potency: Plasmodium falciparum Dd2 proliferation inhibition; series mostly up to 28.7 µM; also: nearly all actives have a fitted effect of over 65% in size; also: potency is read from the fitted curve at half-maximal effect;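 as to activity change, negative = inhibition: plate controls were DMSO vehicle for no effect and 0.29 µM artemisinin for full effect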
Outline: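 SYBR Green DNA fluorescence (ex 485, em 535 nm) after overnight lysis quantifies parasite growth; compound exposure lasted 72 h at 37 C on infected red cells at 2.5% hematocrit, 0.3% parasitemia (final). Artemisinin 0.29 uM and vehicle wells define normalization.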

[19] = qHTS for differential inhibitors of proliferation of Plasmodium falciparum line W2 (AID 1883); details: Potency: Plasmodium falciparum W2 proliferation inhibition; series mostly up to 28.7 µM;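 also: parasites grown with compound for 72 h before lysis and staining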; also: potency is read from the fitted curve at half-maximal effect;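 as to activity change, negative = inhibition: 0% = vehicle wells and -100% = control inhibitor wells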
[20] = measured here: cell count channel max response
[21] = measured here: lipid channel max response

Chain of Alpha-galactosidase (Coffea arabica) (Q42656 whole entry, looked up): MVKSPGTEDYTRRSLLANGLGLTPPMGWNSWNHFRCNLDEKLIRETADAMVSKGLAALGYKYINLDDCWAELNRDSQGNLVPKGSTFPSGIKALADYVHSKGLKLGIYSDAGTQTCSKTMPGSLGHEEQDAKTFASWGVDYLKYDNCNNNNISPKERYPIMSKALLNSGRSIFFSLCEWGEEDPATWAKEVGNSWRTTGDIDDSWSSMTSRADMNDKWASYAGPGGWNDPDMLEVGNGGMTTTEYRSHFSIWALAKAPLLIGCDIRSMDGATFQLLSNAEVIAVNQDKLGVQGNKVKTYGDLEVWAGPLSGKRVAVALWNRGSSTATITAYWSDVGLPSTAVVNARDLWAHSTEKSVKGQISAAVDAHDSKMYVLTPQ
Chain of Alpha-galactosidase A (Homo sapiens) (P06280 whole entry, looked up): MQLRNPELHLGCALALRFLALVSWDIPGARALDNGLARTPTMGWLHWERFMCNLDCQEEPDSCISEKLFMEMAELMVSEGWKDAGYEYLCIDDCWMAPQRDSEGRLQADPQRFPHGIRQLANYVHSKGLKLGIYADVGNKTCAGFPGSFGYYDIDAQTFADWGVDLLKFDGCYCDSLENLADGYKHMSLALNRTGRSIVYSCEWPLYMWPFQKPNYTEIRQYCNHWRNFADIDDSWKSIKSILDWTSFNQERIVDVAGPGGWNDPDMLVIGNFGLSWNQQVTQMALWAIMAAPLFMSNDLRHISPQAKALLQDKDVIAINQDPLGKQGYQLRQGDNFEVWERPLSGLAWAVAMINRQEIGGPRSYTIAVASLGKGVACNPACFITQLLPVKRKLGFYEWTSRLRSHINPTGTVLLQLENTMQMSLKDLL
Chain of DNA repair nuclease/redox regulator APEX1 (Homo sapiens) (P27695 whole entry, looked up): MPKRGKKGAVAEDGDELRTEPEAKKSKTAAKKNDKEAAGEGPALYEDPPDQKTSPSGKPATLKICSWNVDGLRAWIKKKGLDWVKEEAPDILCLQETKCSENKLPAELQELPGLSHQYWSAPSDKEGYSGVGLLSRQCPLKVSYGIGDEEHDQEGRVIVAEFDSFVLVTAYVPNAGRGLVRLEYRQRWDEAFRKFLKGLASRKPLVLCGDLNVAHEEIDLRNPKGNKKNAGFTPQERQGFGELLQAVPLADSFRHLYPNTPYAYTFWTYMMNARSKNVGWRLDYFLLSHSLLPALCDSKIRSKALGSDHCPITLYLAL

Oc1cccc2cccnc12
inactive: activity change, negative = inhibition [5] 3.44%
3.47%: max response [5, 21]
-2.95%: max response [5, 20]
active: Potency [1] 12.6 µM and 10 µM | Potency [2] 12.6 µM and 10 µM | Potency [3] 10 µM and 6.31 µM | Potency [4] 25.1 µM

CCOP(=S)(OCC)Oc1cc(C)nc(C(C)C)n1
inactive: Potency [1] | Potency [2] | Potency [3] | outcome [6] | Potency [4] | Potency [7]

CN1CCC[C@@H]1CCO[C@](C)(c1ccccc1)c1ccc(Cl)cc1
inactive: outcome [8]

O=NN(CCCl)C(=O)NCCCl
inactive: outcome [8]

CNCC(O)c1ccc(O)cc1 (configuration not stated)
inactive: Potency [1] | Potency [2] | Potency [3] | outcome [6] | outcome [9] | Potency [4] | Potency [7] | outcome [10] | outcome [8] | outcome [11] | Potency [12] | outcome [13] | Potency [14] | Potency [15] | Potency [16] | Potency [17] | Potency [18] | Potency [19]

Oc1ccc(Cl)cc1Cc1ccccc1
inactive: Potency [1] | Potency [2] | Potency [3] | outcome [6] | Potency [4] | Potency [7]

CN(C)C(=O)C(CCN1CCC(O)(c2ccc(Cl)cc2)CC1)(c1ccccc1)c1ccccc1
inactive: outcome [8] | activity change, negative = inhibition [5] -2.05%
-2.23%: max response [5, 21]
-1%: max response [5, 20]

Clc1ccc(C(c2ccccc2Cl)C(Cl)Cl)cc1 (configuration not stated)
inactive: outcome [8]

C[C@](N)(Cc1ccc(O)c(O)c1)C(=O)O
inactive: outcome [8]

CC[N+](CC)(CC)CC
inactive: outcome [8] | outcome [11] | Potency [12] | Potency [18]
active: Potency [16] 11.2 µM | Potency [17] 11.2 µM

Clc1cccc(N2CCNCC2)c1
inactive: outcome [9] | outcome [10] | outcome [8] | outcome [11] | Potency [12] | outcome [13] | Potency [16] | Potency [17]
active: Potency [15] 12.6 µM | Potency [19] 6.31 µM

C=C(C)[C@H]1Cc2c(ccc3c2O[C@@H]2COc4cc(OC)c(OC)cc4[C@@H]2C3=O)O1
active: Potency [14] 11.2 µM | Potency [15] 12.6 µM | Potency [19] 8.91 µM
inactive: outcome [11] | Potency [12] | outcome [13] | Potency [18]

N#CC(C#N)=Cc1ccc(O)c(O)c1
inactive: outcome [9] | outcome [10] | outcome [8] | outcome [11] | Potency [12] | outcome [13] | Potency [18]
active: Potency [15] 14.1 µM | Potency [19] 12.6 µM

O=c1[nH]cc(F)c(=O)[nH]1
inactive: outcome [8]
active: Potency [14] 7.08 µM | Potency [15] 7.94 µM | Potency [16] 4.47 µM | Potency [17] 4.47 µM | Potency [19] 7.94 µM

N[C@@H](Cc1ccc(N(CCCl)CCCl)cc1)C(=O)O
inactive: Potency [4] | Potency [7]
active: Potency [1] 25.1 µM | Potency [2] 39.8 µM | Potency [3] 15.8 µM

CN(C)CCC=C1c2ccccc2CCc2ccccc21
active: Potency [14] 10 µM | Potency [15] 7.94 µM | Potency [17] 8.91 µM | Potency [19] 3.16 µM
inactive: outcome [8]

Nc1nc2c(ncn2COCCO)c(=O)[nH]1
inactive: outcome [8]

Clc1ccc(COC(Cn2ccnc2)c2ccc(Cl)cc2Cl)cc1 (configuration not stated)
inactive: Potency [4] | activity change, negative = inhibition [5] -5.83%
-20.8%: max response [5, 21]
active: Potency [1] 50.1 µM | Potency [7] 50.1 µM
-16.9%: max response [5, 20]

Cc1c(OCC(F)(F)F)ccnc1CS(=O)c1nc2ccccc2[nH]1 (configuration not stated)
inactive: outcome [8]
active: Potency [14] 8.91 µM | Potency [15] 10 µM | Potency [16] 11.2 µM | Potency [17] 12.6 µM | Potency [19] 10 µM

COc1ccc(Cc2nccc3cc(OC)c(OC)cc23)cc1OC
inactive: outcome [8] | outcome [11] | Potency [12] | Potency [14] | Potency [18]

O=c1[nH]c2ccccc2n1C1CCN(CCCC(c2ccc(F)cc2)c2ccc(F)cc2)CC1
active: Potency [14] 3.98 µM | Potency [15] 8.91 µM | Potency [16] 3.16 µM | Potency [17] 7.08 µM | Potency [18] 10 µM | Potency [19] 2.82 µM
inactive: outcome [9] | outcome [10] | outcome [8] | Potency [12]

CC(COc1ccccc1)N(CCCl)Cc1ccccc1 (configuration not stated)
active: Potency [2] 50.1 µM | Potency [14] 7.94 µM | Potency [19] 2.51 µM

NCC(O)c1ccc(O)cc1 (configuration not stated)
inactive: Potency [1] | Potency [2] | Potency [3] | outcome [6] | Potency [4] | Potency [7] | activity change, negative = inhibition [5] 5.18% | Potency [12] | outcome [13] | Potency [14] | Potency [15] | Potency [16] | Potency [17] | Potency [18] | Potency [19]
15.4%: max response [5, 20]
23.7%: max response [5, 21]

c1ccc2c(c1)Nc1ccccc1S2
inactive: Potency [1] | Potency [2] | Potency [3] | outcome [6] | Potency [4] | Potency [7]

Cc1nc2n(c(=O)c1CCN1CCC(c3noc4cc(F)ccc34)CC1)CCCC2
inactive: outcome [8]
active: Potency [14] 11.2 µM | Potency [15] 11.2 µM | Potency [16] 12.6 µM | Potency [17] 10 µM | Potency [19] 10 µM

N[C@@H]1C[C@H]1c1ccccc1
inactive: outcome [9] | outcome [10] | outcome [8]

COc1cc2c(c(OC)c1OC)-c1ccc(OC)c(=O)cc1[C@@H](NC(C)=O)CC2
inactive: outcome [8] | outcome [13]
active: Potency [14] 11.2 µM | Potency [16] 10 µM | Potency [19] 11.2 µM

CN(C)c1nc(N(C)C)nc(N(C)C)n1
inactive: outcome [8]

OCCN1CCN(CCCN2c3ccccc3Sc3ccc(C(F)(F)F)cc32)CC1
active: Potency [14] 2.82 µM | Potency [15] 2.51 µM | Potency [16] 2.51 µM | Potency [17] 10 µM | Potency [18] 10 µM | Potency [19] 1.41 µM
inactive: outcome [8]

CCCN1CCC[C@@H]2Cc3nc(N)ncc3C[C@H]21
inactive: outcome [9] | outcome [10] | outcome [8] | outcome [11] | Potency [12] | outcome [13] | Potency [14] | Potency [15] | Potency [16] | Potency [17] | Potency [18] | Potency [19]

NC(=O)OCC(COC(N)=O)c1ccccc1
inactive: outcome [8]
